SW480 rereplic: A quantitative high throughput screen for small molecules that induce DNA re-replication in SW480 colon adenocarcinoma cells; SW480 DNA re-replication, Hoechst DNA content imaging, 48 h; Potency, µM (titrated, usually from 46.1 µM), actives largely listed as activators; 340,000 compounds, 1.8% hits; AID 624297, 2012; further: nearly all actives have a fitted effect of over 55% in size
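Image-based read-out: total Hoechst fluorescence of nuclei (405 nm excitation, 500-530 nm emission), with hits raising the fraction of high-intensity nuclei. SW480 colon cells incubated 48 hr with compounds at 37 C.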
ATXN2 expr inh: Primary qHTS for Inhibitors of ATXN expression | Potency, µM (top dose mostly 57 µM), most hits filed as inhibitors | HEK-293 ATXN2-luciferase reporter, luminescence, 24 h | 360,000 compounds, 0.72% hits; further: nearly all actives have a fitted effect of over 55% in size
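qHTS (up to 57 uM final) was run with 24 h compound exposure of reporter cells at 37 °C. Each well was multiplexed: SteadyGlo luminescence measured ATXN2-luciferase expression after a fluorogenic Gly-Phe-AFC viability readout (25 uM final).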
IL-1B inflam inh: qHTS for Inhibitors of Inflammasome Signaling: IL-1-beta AlphaLISA Primary Screen; THP-1 LPS/ATP IL-1B secretion, AlphaLISA, 16 h; active compounds read low; activity change, % at 57.5 µM; 360,000 compounds, 4.7% hits; in the data active means activity change below about -50%; inconclusive means mostly about -30% to -49%
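Secreted IL-1B measured by AlphaLISA bead assay after 16 h compound exposure of THP-1 cells; compounds (final up to 57.5 uM) added 1 h before LPS (250 ng/mL) and ATP (1.25 mM) stimulation; lower signal means less secretion.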
MCF10A rereplic: A quantitative high throughput screen for small molecules that induce DNA re-replication in MCF 10a normal breast cells; MCF 10A DNA re-replication, Hoechst nuclear intensity, 48 h; Potency, µM (highest dose often 46.1 µM), actives largely listed as activators; 350,000 compounds, 2.9% hits; AID 624296, 2012; further: nearly all actives have a fitted effect of over 50% in size
S2 tox: Viability Counterscreen for Primary qHTS for Inhibitors of ATXN expression | Potency, µM (top dose mostly 56.7 µM), hits mostly cytotoxic | S2 cells (HEK-293 line with an ATXN2-luciferase reporter) viability, CellTiter-Fluor protease fluorescence, 24 h | 400,000 compounds, 0.49% hits; further: nearly all actives have a fitted effect of over 40% in size
PINK1 modulator: A Quantitative High throughput Screen to Identify Chemical Modulators of PINK1 Expression; 410,000 compounds, 0.2% hits; Potency, µM (highest dose often 76.6 µM), hits mostly activators; PINK1 immunofluorescence, high-content cytometry, 24 h; active means well fitted activation curve with a large enough effect; inconclusive means small, poorly fitted or top-dose-only effect; cell line not stated here; further: nearly all actives have a fitted effect of over 65% in size
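PINK1 protein, normally rapidly degraded, was detected by immunofluorescence after 24 hour compound treatment of a stable cell line. Titration data (5 concentrations) came from laser-scanning cytometry, with CCCP-treated wells as controls.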
A number is an active result; - = inactive; ? = inconclusive; . = not tested or not shown; [ ] = another dose, or the depositor's remark. Shown are actives, neighbours in structure and some others; about 7.1% of the full set was active somewhere. Unless noted, the call rests on the fitted dose curve; in most records, active means well fitted curve in the direction sought with a large enough effect; inconclusive means small, poorly fitted or top-dose-only effect, or another doubt; inactive means no such curve, though single readings can be large; an effect the other way counts as inactive or inconclusive.

SMILES	SW480 rereplic	ATXN2 expr inh	IL-1B inflam inh	MCF10A rereplic	S2 tox	PINK1 modulator
CCN(c1ccccc1)S(=O)(=O)c1ccc(Cl)nc1	-	.	-	?	-	-
Cc1ccn(CCC(=O)N2CCOc3ccc(C(O)C4CCCCC4)cc3C2)n1 (stereo unspecified)	.	.	.	.	-	-
CCCn1c(C)cc(/C=C(\C#N)C(=O)OCC(=O)Nc2ccc(OC)c(Cl)c2)c1C	-	-	-	-	-	-
CCN(CCS(=O)(=O)c1ccc(Br)cc1)Cc1nc2ccccc2c(=O)[nH]1	-	-	-52	-	-	-
CCCC1=Nc2cc(C(=O)NCCCOC(C)C)ccc2Sc2ccccc21	5.8µM	-	-	2.6µM	-	-
O=C(NCc1ccc(F)cc1)C1CCCN(S(=O)(=O)c2ccc(Br)s2)C1 (stereo unspecified)	-	-	-53	?	?	-
Cc1ccc(-n2c(CC#N)n[nH]c2=S)c(C)c1	-	-	-	-	-	-
Cc1cc2nc(-c3ccc(SCC(=O)N4CCc5ccccc54)nc3)[nH]c2cc1C	-	?	-	-	18µM	-
C=CCc1c(C)nc(-c2ccccc2)nc1N/N=C/c1ccncc1	23µM	-[11.3 µM]	-	-	-	-
COCc1ccc(CN2CCOc3ccc(C4=Cc5ccccc5C4)cc3C2)o1	.	.	.	.	-	-
O=C(C1=C[C@H](c2csc3ccccc23)C[C@H](OCc2ccc(CO)cc2)O1)N1CCN(Cc2ccc3c(c2)OCO3)CC1	-[9.22 µM]	-	?	23.1µM	?	-
CCOC(=O)COc1cccc2c(=O)n(CC(=O)NCCc3ccccc3)ccc12	-	-	-	-	-	-
CCCCCCCCN1C(=O)[C@H](CC(=O)N2CCN(C(=O)C3CC3)CC2)C[C@@]2(C(=O)OC)CC(C)(C)CC=C12	.	.	-60	.	.	.
CCN(C(=O)CSc1nc(-c2cccs2)nc2ccccc12)C1CCS(=O)(=O)C1 (stereo unspecified)	-	-	-93.2	?	-	-
COc1ccc(-n2ccn(Cc3ccccc3C)c(=O)c2=O)cc1	.	.	.	.	.	-
Cc1cnc(SCc2ccccn2)nc1C1CCCN(C(=O)c2ccc3[nH]c(C)c(C)c3c2)C1 (stereo unspecified)	.	.	.	.	?	-
COc1ccc(Br)cc1C(=O)Nc1ccccc1N1CCN(C(=O)c2ccccc2)CC1	-	?	-63.0	-	-	-
COc1ccc(Cl)cc1NC(=O)Cn1ncc2c3ccccc3n(Cc3ccccc3)c2c1=O	.	-	.	.	-	-
Cc1ccc(-n2c(SCC(=O)Nc3cccc(S(=O)(=O)NC4=NCCCCC4)c3)nc3ccccc3c2=O)cc1C	-	-	-	-	?	-
CC(C)CCOc1ccc(-c2c(=O)n(OCc3ccc([N+](=O)[O-])cc3)c3ccccc3[n+]2[O-])cc1	?	-	-	1.84µM	-	?
C/C(=N\OCc1cccc(C(=O)O)c1)c1ccc(Cl)cc1	-	2.82µM	.	-	-	-
CC1(C(=O)NCCC#N)CCN1C(=O)CC(c1ccccc1)c1ccccc1 (stereo unspecified)	.	-	-50.4	.	-	-
COc1ccc2c(c1)c1c3n2CCN(C)C3=NCC1	-	-	-	?	-	-
C=CS(=O)(=O)N(Cc1ccccc1)[C@H](CO)CC(C)C	-	-	-60.5	-	?	-
CCN1CCN(c2oc(-c3ccc(COc4ccc(C)cc4)o3)nc2C#N)CC1	.	-	.	.	?	-
SMILES	SW480 rereplic	ATXN2 expr inh	IL-1B inflam inh	MCF10A rereplic	S2 tox	PINK1 modulator
Cc1cnc(CN2CCc3c([nH]c4ccccc34)C2C2CCCCC2)[nH]1 (stereo unspecified)	-	-	-79	?	-	?
CCc1ccc2c(Cl)c(C(=O)N/N=C/c3c[nH]c4ccccc34)sc2c1	?	-	-50.1	?	-	-
Cc1nc2ccc3nc(NC(=O)c4ccc5c(c4)OCCO5)sc3c2s1	-	-	-	-	-	-
COCc1cccc(-c2csc(C(C)(O)c3cccc(F)c3)n2)c1 (stereo unspecified)	.	-	-	.	-	-
CCN(CC)C(=O)CSc1nc(-c2ccccc2)ccc1C#N	-	.	-	-	.	-
Cc1ccccc1C(=O)Nc1ccc(N2CCCC2)cc1	-	-[11.3 µM]	-55	-	-	-
CC(C)NC(=O)CCC(=O)N1Cc2ccccc2Oc2ncccc21	.	-	.	.	-	-
CC(=O)N1CCC[C@H]1C(=O)NCC1Cc2cc(C)cc(-c3ccc(Cl)cc3)c2O1 (stereo partly specified)	.	.	.	.	-	-
COc1cc(/C=N\Nc2nc(-c3ccc(C)cc3)c(NC(C)=O)s2)ccc1O	-	-	-62	-	-	-
CCCCOC(=O)CCCCCCCCC(=O)OCCCC	.	-	.	.	-	.
CC(=O)c1cccc(NC(=O)Cc2cccs2)c1	-	-	-	-	-	-
COc1cccc(Nc2ncc3nc(-c4cn(C)c5ccccc45)c(=O)n(C[C@H]4CCCO4)c3n2)c1	.	.	.	.	.	2.5µM
CC1=NN(c2ccccc2)C(=O)C1=Cc1ccccc1	.	.	-	.	-	-
CCc1ccc(CNC(=O)C(CC)n2ccc3cc(S(=O)(=O)N4CCCCC4)ccc32)cc1 (stereo unspecified)	.	-	.	.	?	-
Cc1cc(=O)[nH]c2sc(C(=O)N3c4ccccc4CC3C)c(N)c12 (stereo unspecified)	-	-	-60	-	-	-
O=C(N/N=C/c1ccc[nH]1)c1c[nH]c2ccccc12	7.3µM	-	-	-	-	-
COc1cccc(CNC(=O)CCc2c(C)c3cc4c(C)coc4c(C)c3oc2=O)c1	.	.	.	.	.	-
CCOC(=O)N/N=C/c1c(C)nn(-c2cccc(C(F)(F)F)c2)c1Cl	5.8µM	-	-	2.6µM	-	-
CCOC(=O)c1c(/N=C/N(C)C)sc(/C=N/Nc2ccccc2)c1-c1ccccc1	?	-	-	21µM	-	-
F[B-](F)(F)c1cc2ccccc2s1	-[9.22 µM]	-	-70.2	-	-	-
O=C(CNc1cccc([N+](=O)[O-])c1)NCCCc1ccccc1	-	-	-95.7	-	-	-
CSc1cccc(Nc2cc(C(=O)NC3CCCCC3)c3ccccc3n2)c1	.	-	.	.	-	-
Nc1ccccc1Nc1cc(-c2ccccc2)[nH]n1	-	-	-94.3	?	-	-
CCC(c1nnnn1Cc1ccc(OC)cc1)N(CCCO)Cc1cc2cc3c(cc2[nH]c1=O)OCO3 (stereo unspecified)	-	-	-	-	-	-
CCNc1nc(CN2CCOCC2)nc2sc3c(c12)CCC3	-	-	-	-	-	-
Cc1cccc(N2CCN(C(=O)C3CCCCC3)CC2)c1C	-	-	-65	-	-	.
